D2 antag = antagonists of human D2 dopamine receptor; HEK293 TREx D2 cells, calcium flux, dopamine EC80; inhibition, % at 10 µM; 340,000 tested, 2% active; AID 485344; in the data active = inhibition above about 30%; inactive = below that, where a call was filed; note: 0% is about no effect
Target sequence (P14416 whole entry, looked up): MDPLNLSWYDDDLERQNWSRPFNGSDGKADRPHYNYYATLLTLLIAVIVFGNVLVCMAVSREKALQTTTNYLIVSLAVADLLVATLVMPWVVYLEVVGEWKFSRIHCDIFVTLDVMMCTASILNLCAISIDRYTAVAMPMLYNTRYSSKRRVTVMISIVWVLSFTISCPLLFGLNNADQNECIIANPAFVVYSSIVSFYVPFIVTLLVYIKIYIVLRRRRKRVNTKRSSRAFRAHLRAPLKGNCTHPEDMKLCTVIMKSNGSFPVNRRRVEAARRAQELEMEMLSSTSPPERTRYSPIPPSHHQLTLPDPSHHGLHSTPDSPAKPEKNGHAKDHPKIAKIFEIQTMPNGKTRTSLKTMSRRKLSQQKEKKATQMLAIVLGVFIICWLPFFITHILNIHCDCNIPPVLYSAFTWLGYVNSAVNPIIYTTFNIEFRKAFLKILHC
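Measurement of antagonist activity uses fluorescent calcium dye in inducible HEK293 T-REx D2 cells: 10 s baseline, compound addition with 180 s read, EC80 dopamine addition with a further 180 s read.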
D2 PAM-1 = potentiates the human D2 dopamine receptor allosterically; P14416; AID 624464; 360,000 tested, 0.23% active; DiscoveRx D2 beta-arrestin cells, luminescence, 90 min; 100% = 57 uM dopamine signal; potentiation, % (test concentration not listed); in the data active = potentiation above about 50%
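PathHunter D2 cells, attached overnight at 37 deg C, received compound in DMSO plus dopamine at EC20 (50 nM final) for 90 min at 37 deg C. Beta-arrestin recruitment was read as luminescence after 1 h with detection reagent at ambient temperature.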
D2 PAM-2 = D2 dopamine receptor (human) potentiation; AID 485347; potentiation, % at 10 µM; 340,000 tested, 0.34% active; HEK293 T-REx D2, calcium flux, EC20 dopamine potentiation;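 active = potentiation over 3 SD above the plate norm, cut at about 30% in these data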; note: 0% is about no effect
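Cells plated with tetracycline inducer and held overnight at 30 C; calcium dye loaded 30–90 min at room temperature; baseline taken, compound added and read 180 s; EC20 dopamine then added and read 180 s.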
D2 ag-1 = D2 dopamine receptor (human) agonism | HEK293 T-REx D2 cells, calcium flux agonist mode | activation, % at 2 µM | 340,000 tested, 0.53% active | AID 485358;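 active = activation over 3 SD above normal in the single-dose calcium agonist read, cut at about 30% in these data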; note: 0% is about no effect
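Agonism is scored from calcium flux in a force-coupled, inducible HEK293 cell line expressing D2, read kinetically for 180 s after compound addition against dopamine controls.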
D2 ag-2 = activates the human D2 dopamine receptor; DiscoveRx PathHunter D2 beta-arrestin, luminescence, 90 min; 100% = 57 uM dopamine signal; 360,000 tested, 0.084% active; AID 624465; P14416; activation, % (no concentration beside the values); in the data active = activation above about 40%
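DiscoveRx PathHunter D2 beta-arrestin cells (2,100/well) attached overnight, then compound-stimulated 90 min at 37 C in HBSS/10 mM HEPES/0.1% Tween-20 buffer; beta-galactosidase complementation read by luminescence after 1 h at ambient temperature. Dopamine 57 uM final (EC100) as control.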
* = called active by the depositor; ? = inconclusive; . = not tested or not shown. Rows were chosen to be rich in hits. Some 2.4% of all compounds tested hit in one or more screens of this group.

SMILES | D2 antag | D2 PAM-1 | D2 PAM-2 | D2 ag-1 | D2 ag-2
O=C(Nc1cc(C(F)(F)F)ccc1-n1cncn1)c1ccc(F)cc1Cl | 35* | -10 | 4 | 0 | -1
CCC(=O)N1CCc2cc(S(=O)(=O)NC(C(=O)NCc3ccc(OC)cc3)C(C)C)ccc21 (stereo not drawn) | . | . | -1 | 0 | .
COCCNC(=O)CSCc1c(F)cccc1Cl | 2 | -8 | 2 | -2 | 0
CCCCn1cc(S(=O)(=O)c2ccccc2)c(=O)c2cc(F)c(N3CCC(C)CC3)cc21 | . | . | -5 | -1 | .
N#CCC1c2ccccc2CCN1C(=O)Nc1ccc(C(F)(F)F)cc1 (stereo not drawn) | 65* | -16 | -25 | 0 | 0
Cc1ccc(NC(=O)c2ccc([N+](=O)[O-])o2)c(C)c1 | 33* | 5 | -5 | 0 | ?
CCC(C)C(NC(=O)C1CCC(=O)N1C(=O)OCc1ccccc1)C(=O)NC(Cc1ccccc1)C(N)=O (stereo not drawn) | -20 | 2 | . | 2 | 5
Cc1ccc(NC(=O)CCN2C(=O)NC3(CCCC3)C2=O)c(C)c1 | 51* | -7 | -20 | 18 | -5
CCOC(=O)c1c(C)n(-c2ccccc2)c2ccc(OC(=O)c3cc(OC)cc(OC)c3)cc12 | . | . | -1 | 1 | .
CCOC(=O)CSc1nnc(COc2ccc3ccccc3c2)o1 | 34* | 0 | 6 | 0 | -1
COCCn1c(SCC(=O)Nc2cccnc2Cl)nc2ccccc21 | . | -2 | . | . | -2
COc1cc(CCCN[C@H](CN)Cc2ccccc2)cc(OC)c1OC | -2 | -23 | 14 | -2 | -4
Cc1cc(C)cc(NC(=S)NC2CC3CCC(C2)N3Cc2ccco2)c1 (stereo not drawn) | 46* | -23 | -15 | 0 | -9
COc1ccc(OC)c(NC(=O)c2ccc(-c3nc(CSc4ccccc4)c(C)o3)cc2)c1 | . | . | -4 | 1 | .
O=C(CSc1nc2c(sc3ccccc32)c(=O)n1CCCN1CCCC1)NCC1CCCO1 (stereo not drawn) | 12 | -36 | 41* | 1 | 0
CCOC(=O)c1c(C)[nH]c(CCC(=O)Nc2ccc(C)c(F)c2)c1C | . | . | -12 | 0 | .
CCOc1ccc(CCNC(=O)NCc2noc3ccc(C)cc23)cc1 | . | . | 0 | -2 | .
Cn1c(N2CCCC2)nc2c1c(=O)[nH]c(=O)n2C | -7 | 0 | 8 | 0 | -2
COC(=O)c1sccc1S(=O)(=O)N1CCN(c2cccc(C)c2C)CC1 | . | . | 8 | . | .
Cn1nnc2c(N3CCCCC3)ncnc21 | . | . | 22 | 0 | .
COc1ccc(C(=O)NNC(=O)C(=O)Nc2ccc(C)cc2)cc1 | 9 | -8 | . | -3 | -8
CCOC(=O)C1=NN(c2ccc(Cl)cc2)C(=O)C1 | -1 | -18 | -7 | 1 | -3
N#CC1=C(N)Oc2n[nH]c(-c3cccnc3)c2C1c1ccc([N+](=O)[O-])o1 (stereo not drawn) | 8 | 55* | 6 | 1 | 9
OC(c1cccc(Cl)c1)c1ncc(-c2ccc(Oc3ccccc3)cc2)[nH]1 (stereo not drawn) | . | -16 | . | . | -5
Cc1ccc2c(c1)C1CN(C)CCC1N2Sc1ccccc1[N+](=O)[O-] (stereo not drawn) | 43* | -19 | -22 | -2 | -8
COc1ccc(NC(=O)CCNS(=O)(=O)c2ccc3c(c2)CCN3C(=O)C2CC2)cc1Cl | . | . | -7 | 20 | .
CCS(=O)(=O)c1ccc2oc(Nc3ccc(OC)cc3)nc2c1 | 34* | 4 | -3 | -1 | -4
CC(C)c1nc2ccc(NC(=O)C34CC5CC(CC(C5)C3)C4)cc2[nH]1 | 33* | -17 | 22 | 0 | -2
COc1ccc(Cl)c2c1[nH]c1nc(SCc3cccnc3)nnc12 | 17 | -6 | -7 | 2 | -5
CC(C)c1ccc(-c2nc(N3CCCC3)nc3n[nH]c(N)c23)cc1 | 2 | -6 | 44* | 0 | -1

Screens deposited in PubChem BioAssay by National Center for Advancing Translational Sciences (NCATS).
